Source: paper PMC4336329 (PLoS ONE, 2015)
Hit rate of the full screen: of about 310,000 compounds, about 14,000 (4.5%) showed an effect of 50% or more. The effect is printed as a negative number. This is one part of a sample in which strong results are shown more often than they occur.

Molecular target: human ether-à-go-go-related gene (hERG) potassium channel (human, UniProt Q12809)
Assay: primary screen, population patch clamp on CHO cells stably expressing hERG; higher = less effect of the substance
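Also: peak tail current of the secondary pulse compared with the same well before compound.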

human ether-à-go-go-related gene (hERG) potassium channel, sequence (Q12809 whole entry, looked up): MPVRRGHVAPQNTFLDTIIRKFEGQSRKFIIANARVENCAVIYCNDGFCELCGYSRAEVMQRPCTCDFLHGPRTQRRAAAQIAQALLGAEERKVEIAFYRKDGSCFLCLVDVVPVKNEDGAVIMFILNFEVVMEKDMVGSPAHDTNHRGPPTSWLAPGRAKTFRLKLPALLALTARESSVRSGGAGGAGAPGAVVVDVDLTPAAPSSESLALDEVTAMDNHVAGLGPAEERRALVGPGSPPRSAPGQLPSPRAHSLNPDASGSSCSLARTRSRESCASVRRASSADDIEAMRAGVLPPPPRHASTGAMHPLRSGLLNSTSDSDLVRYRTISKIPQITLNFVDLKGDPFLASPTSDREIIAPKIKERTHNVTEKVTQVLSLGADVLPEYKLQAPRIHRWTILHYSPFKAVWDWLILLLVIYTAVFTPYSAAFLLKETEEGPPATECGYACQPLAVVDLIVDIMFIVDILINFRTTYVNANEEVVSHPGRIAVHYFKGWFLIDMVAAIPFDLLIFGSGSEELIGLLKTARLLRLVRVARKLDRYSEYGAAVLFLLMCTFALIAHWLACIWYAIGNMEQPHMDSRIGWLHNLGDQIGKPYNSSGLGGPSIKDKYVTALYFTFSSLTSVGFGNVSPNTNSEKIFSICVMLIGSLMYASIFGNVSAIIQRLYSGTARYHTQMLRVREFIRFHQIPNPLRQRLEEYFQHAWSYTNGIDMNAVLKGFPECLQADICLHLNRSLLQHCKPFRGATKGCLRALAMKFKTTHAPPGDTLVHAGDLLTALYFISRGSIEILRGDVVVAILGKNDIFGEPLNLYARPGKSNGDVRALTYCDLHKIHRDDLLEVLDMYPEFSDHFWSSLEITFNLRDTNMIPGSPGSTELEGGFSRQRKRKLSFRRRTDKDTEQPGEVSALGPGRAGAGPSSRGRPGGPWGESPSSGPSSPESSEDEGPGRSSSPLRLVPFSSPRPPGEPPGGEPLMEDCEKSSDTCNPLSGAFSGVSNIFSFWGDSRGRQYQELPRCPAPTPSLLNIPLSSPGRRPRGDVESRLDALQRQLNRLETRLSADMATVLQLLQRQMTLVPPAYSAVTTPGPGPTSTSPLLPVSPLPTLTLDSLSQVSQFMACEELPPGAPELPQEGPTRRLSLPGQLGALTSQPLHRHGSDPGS

Going from COc1ccc(S(=O)(=O)Nc2ccc3oc(C)c(C(C)=O)c3c2)cc1 to O=C(N/N=C/c1ccc(-c2cccc([N+](=O)[O-])c2)o1)c1ccc([N+](=O)[O-])cc1, the “hERG current change (%, negative = inhibition) at 10uM” value falls from 12% to -40%.

First: COC(=O)c1sc(-c2ccc(Cl)cc2)cc1N
Second: CCOC(=O)CC1C(=O)NCCN1C(=O)Nc1ccc(Cl)cc1 (centres unmarked)
The “hERG current change (%, negative = inhibition) at 10uM” value of the first is lower: -37.1% for the first, 2.37% for the second.

Compared with O=C(c1ccc(COc2ccc3ccccc3c2)o1)N1N=C(C(F)F)CC1(O)C(F)F (centres unmarked), O=C(CN1C(=O)c2ccccc2S1(=O)=O)c1ccc(OC(F)F)cc1 is lower in “hERG current change (%, negative = inhibition) at 10uM” value: -2.62% for the first, -23% for the second.

First: CC1(C)CC(NC(=O)C(F)(F)F)CC(C)(C)N1OC(=O)c1ccco1
Second: CC1(C)CC(O)CC(C)(C)N1CC(O)COCCOc1ccc(Br)cc1 (centres unmarked)
The “hERG current change (%, negative = inhibition) at 10uM” value of the first is higher: 1.13% for the first, -42.4% for the second.

Going from Cc1ccc(S(=O)(=O)NCCCCCC(=O)N(C)C)cc1 to Cc1ccc(C(=O)N/C(=C/c2ccc(-c3cccc([N+](=O)[O-])c3)o2)C(=O)NCCCN(C)C)cc1, the “hERG current change (%, negative = inhibition) at 10uM” value falls from 6.32% to -80%.

Going from CCOC(=O)/C=C1\SCC(=O)N1CC(=O)NC(C)C to CCOC(=O)/C=C1\SCC(=O)N1CC(=O)NC(C)c1ccccc1 (centres unmarked), the “hERG current change (%, negative = inhibition) at 10uM” value falls from 21.2% to -15.2%.

Going from CCOC(=O)/C=C1\SCC(=O)N1CC(=O)NC(c1ccccc1)c1ccccc1 to Cc1c(C=O)c2ccccc2n1CC(=O)NCc1ccc2c(c1)OCO2, the “hERG current change (%, negative = inhibition) at 10uM” value rises from -52.2% to 21.8%.

Going from O=C(NCC(=O)N1CCCCCC1)c1ccc(OC(F)F)cc1 to Br.O=C(CN1CCCCC1CO)c1ccc(OC(F)F)cc1 (centres unmarked), the “hERG current change (%, negative = inhibition) at 10uM” value falls from -11.3% to -68.2%.

Going from CCC1CCCCN1CC(=O)c1ccc(OC(F)F)cc1 (centres unmarked) to CCC1CCCCN1CC(=O)c1c(C)[nH]c2ccc(OC)cc12 (centres unmarked), the “hERG current change (%, negative = inhibition) at 10uM” value rises from -77.7% to -20.6%.

Going from CCC1CCCCN1CC(=O)c1c(C)[nH]c2ccccc12 (centres unmarked) to O=c1c2ccccc2ncn1C1CCCCC1, the “hERG current change (%, negative = inhibition) at 10uM” value rises from -27.4% to -19.4%.

First: O=c1c2cc(N3CCOCC3)ccc2[nH]c(=S)n1CCCN1CCCC1
Second: O=C(CSc1nnc(CN2CCOCC2)n1-c1ccc(Cl)cc1)Nc1ccc2c(c1)OCO2
The “hERG current change (%, negative = inhibition) at 10uM” value of the first is higher: -4.98% for the first, -9.87% for the second.

Going from CC(C)(C)c1ccc(CN(Cc2ccccc2)C(c2ccccn2)c2nnnn2C(C)(C)C)cc1 (centres unmarked) to O=c1oc2ccccc2c2c1ncn2-c1ccccc1, the “hERG current change (%, negative = inhibition) at 10uM” value falls from 2.44% to -11.8%.

First: COc1ccc(S(=O)(=O)N2CCC(C)CC2)cc1N(C)S(=O)(=O)c1ccccc1
Second: CC1CCN(CC(O)COCCOc2ccc(Br)cc2)CC1.Cl (centres unmarked)
The “hERG current change (%, negative = inhibition) at 10uM” value of the first is higher: -2.12% for the first, -64.3% for the second.

First: COC(=O)c1cccc(NC(=O)CCNC(=O)c2ccco2)c1
Second: COC(=O)C1=C(C)N(c2ccc(C(=O)OC)cc2)C(=O)C1
The “hERG current change (%, negative = inhibition) at 10uM” value of the first is lower: 18.8% for the first, 22.3% for the second.

Compared with O=C(CSc1nnc(-c2ccncc2)o1)N1CCCC1, O=c1oc2ccccc2c2c1ncn2C1CCCCC1 is lower in “hERG current change (%, negative = inhibition) at 10uM” value: -19.1% for the first, -51.7% for the second.

First: O=C(CCC(=O)c1ccc(Oc2ccccc2)cc1)Nc1ccc(Cl)cc1Cl
Second: Cc1ccc(C(=O)N/C(=C\c2ccc(-c3cccc([N+](=O)[O-])c3)o2)C(=O)NC(C)(C)C)cc1
The “hERG current change (%, negative = inhibition) at 10uM” value of the first is higher: 5.46% for the first, 1.94% for the second.

Compared with CCN(CC)S(=O)(=O)c1ccc(-c2nnc(SCC(=O)Nc3nnc(C)s3)n2CC)cc1, Cc1ccc(C(=O)N/C(=C\c2ccc(-c3cccc([N+](=O)[O-])c3)o2)C(=O)NCCCN(C)C)cc1 is lower in “hERG current change (%, negative = inhibition) at 10uM” value: 12.2% for the first, -67.6% for the second.

Going from Cc1ccc(C(=O)N/C(=C/c2ccc(-c3cccc([N+](=O)[O-])c3)o2)C(=O)NC(C)C)cc1 to Cc1ccc(C(=O)N/C(=C/c2ccc(-c3cccc([N+](=O)[O-])c3)o2)C(=O)NC(C)(C)C)cc1, the “hERG current change (%, negative = inhibition) at 10uM” value rises from -30.8% to -21.9%.

First: CC/C(O)=C1\C(=O)CCCC1=NCCc1c(C)[nH]c2ccc(C)cc12
Second: CC(=O)c1c(C)[nH]c(C(=O)N2c3ccccc3CC2C)c1C (centres unmarked)
The “hERG current change (%, negative = inhibition) at 10uM” value of the first is lower: -14% for the first, 5.33% for the second.

Going from Cc1csc(=O)n1CCC(=O)OCC(=O)c1ccc(Br)cc1 to CN1CCN(CC(O)COCCOc2ccc(Br)cc2)CC1.Cl (centres unmarked), the “hERG current change (%, negative = inhibition) at 10uM” value rises from -18.4% to 10.4%.

Compared with O=CN1CCN(C(C(=O)NC2CCCCC2)c2ccc(Cl)cc2)CC1 (centres unmarked), O=CN1CCN(C(C(=O)NC2CCCC2)c2ccc(Cl)cc2)CC1 (centres unmarked) is higher in “hERG current change (%, negative = inhibition) at 10uM” value: -15% for the first, -14.8% for the second.

Compared with O=C(NC1CCCC1)C(c1ccc(Cl)cc1)N1CCN(C2CCCCC2)CC1 (centres unmarked), CC1(C)CCCC(C)(C)N1CC(O)COCCOc1ccc(Br)cc1.Cl (centres unmarked) is lower in “hERG current change (%, negative = inhibition) at 10uM” value: -59.3% for the first, -67.5% for the second.
